Compounds without any hit were thinned out: in the full panel of roughly 79,000, 15% have a hit. Active and inactive are the calls of the source. No stated cut-off is given here; in the data, active means growth inhibition above about 70%; inactive means the rest.

A short description of the assay: NCI Yeast Anticancer Drug Screen. Data for the rad50 strain (AID 155).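 Further: 0% = growth of vehicle-only cultures of the same strain.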 The settings on record: S. cerevisiae rad50 strain growth inhibition; at 3.7 µM; hits give high values. Summed up: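 Vehicle-treated cultures provide the reference for the growth inhibition reported for compound-exposed, repair-deficient yeast.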
On to `CN(C)CC(CN(C)C)C(=O)/C=C/c1ccc(Cl)cc1Cl`, for which the growth inhibition is 0% (inactive).
Turning to `c1ccc2c(c1)ccn2CCc1c[nH]c2ccccc12`, the growth inhibition was -20% (inactive).
Next, `Cc1ccccc1NC(=O)c1c(C)oc2c1C(=O)c1ccccc1C2=O`: -12% (inactive); `CC(C)OC(=O)NNc1c(Cl)cc(Cl)cc1Cl`: 7% (inactive).
The same measure for `COc1ccc2nc3cccc([N+](=O)[O-])c3c(NCCNCCO)c2c1`: 81% (active); for `COc1ccc2c(c1)CCCC(Br)C2=O` (stereo unspecified): 28% (inactive); for `CCC(OC(C)=O)C1CC(C(C)C)CCC1C` (stereo unspecified): -43% (inactive).
The same measure for `O=S(=O)(c1cccc(C(F)(F)F)c1)N1c2ccccc2-n2cccc2C1c1cccnc1` (stereo unspecified): 5% (inactive); for `c1ccc(-c2cc(C3CO3)c3ccccc3n2)cc1` (stereo unspecified): 1% (inactive); for `COc1ccc(/C=C2\SC(=S)N(/C=C3\C(=O)N(c4ccccc4)N=C3C)C2=O)cc1OC`: -10% (inactive).
For the molecule `CC1=CC(=C(c2ccc(N)c(C)c2)c2ccc(N)c(C)c2)C=CC1=N`, the growth inhibition was 10% (inactive).
The same measure for `CC1C(c2ccccc2)SC(=N)N1C` (stereo unspecified): -46% (inactive); for `CC(/C=C/c1ccc([N+](=O)[O-])o1)=N/N1CC(CN2CCOCC2)OC1=O` (stereo unspecified): -6% (inactive).
The same measure for `C=CC(C)(C)N1C(=O)C(C(C)=O)=C(O)C1Cc1c[nH]c2ccccc12` (stereo unspecified): -2% (inactive).
Take `O=C1c2cccc3cccc(c23)C(=O)N1CCNCCN1C(=O)c2cccc3cccc(c23)C1=O`: the growth inhibition is 3% (inactive).
In the case of `Cc1ccc([N+](=O)[O-])c2c(NCCC[N+](C)(C)[O-])c3ccccc3nc12`, the growth inhibition was 7% (inactive).
For `COC(=O)C(Cc1c[nH]c2ccccc12)N1CN(C)c2ccccc2C1=O` (stereo unspecified), the growth inhibition was 2% (inactive).
The same measure for `O=C(/N=N/C(=O)Oc1ccccc1)Oc1ccccc1`: -66% (inactive); for `COc1cc([C@@H]2c3cc4c(cc3[C@@H](NC(=O)NO)[C@H]3COC(=O)[C@H]23)OCO4)cc(OC)c1O`: 1% (inactive).
As to `CC1(C)CC(=O)C(/C=N/c2nc(-c3ccc(Br)cc3)cs2)=C(O)C1`, the growth inhibition is 32% (inactive).
Next, `CCOC(=O)/C(=C/c1cccc(Cl)c1)N(CC)CC`: 5% (inactive); `CC(C)OC(=O)NNc1cccc(Cl)c1`: 26% (inactive).
With `CCC(=O)C1=C(O)c2cc(OC)ccc2CC1C(=O)OC` (stereo unspecified), the growth inhibition is -1% (inactive).
For the molecule `O=S(=O)(NC1CCCC(c2ccccc2)C1)c1ccccc1` (stereo unspecified), the growth inhibition is 3% (inactive).
Next, `COc1ccc2nc3cccc([N+](=O)[O-])c3c(NCCCCCC(=O)O)c2c1`: 94% (active).
Take `CCO/C=C1\SC(=S)N(c2ccc(OCC)cc2)C1=O`: the growth inhibition is -7% (inactive).
Take `COc1cc(OC)c(CSCC(NC(=O)OCC2c3ccccc3-c3ccccc32)C(=O)O)c(OC)c1` (stereo unspecified): the growth inhibition is -9% (inactive).
As to `COC(=O)c1ccccc1N=NNc1cccc(SC)c1`, the growth inhibition is 16% (inactive).
Take `CC1=NN(C(=O)c2ccccc2O)C(=O)/C1=C/c1ccco1`: the growth inhibition was 17% (inactive).
The same measure for `COc1ccccc1NC(=O)c1ccc(Cl)cc1`: 5% (inactive); for `CC(C)=CCC/C(C)=C/CN1C(=O)C=CC1=O`: 42% (inactive); for `O=C1CSC(c2ccccc2)N1c1ccc(-c2ccc(-n3c(-c4ccccc4)nc4ccccc4c3=O)cc2)cc1` (stereo unspecified): 1% (inactive).
Consider `N#CC1OB(O)c2ccccc21` (stereo unspecified), for which the growth inhibition was -10% (inactive).
Consider `O=C(NCCNCCNC(=O)c1cc(-c2ccccc2)nc2ccccc12)c1cc(-c2ccccc2)nc2ccccc12`, for which the growth inhibition was -2% (inactive).
Next, `Brc1ccc(B2Nc3ccccc3N2)cc1`: 14% (inactive).
Next, `CCOP(=O)(OCC)/C(C#N)=C/c1cccc(Oc2ccccc2)c1`: -30% (inactive).

These data come from PubChem BioAssay (NCI).
